# Most compounds without a hit are left out; they make up all but 21% or so of the library.
# Shiga toxin inh: A qHTS for Small Molecule Inhibitors of Shiga Toxin. Vero cells, Shiga toxin protein synthesis inhibition reporter. inhibition, % at 38.7 µM. actives 9.2% (n = 290,000); in the data active = inhibition mostly above about 28%, no sharp cut-off; inactive = mostly below about 43%; also: 0% is about no effect
# Pf growth 48h: Primary qHTS for delayed death inhibitors of the malarial parasite plastid, 48 hour incubation. P. falciparum luciferase growth in erythrocytes, 48 h. AID 504832, 2011. Potency, µM (series often up to 28.7 µM), without a hit: at the highest dose activity change, negative = inhibition, most hits filed as inhibitors. actives 5.9% (n = 310,000); also: potency is read from the fitted curve at half-maximal effect; % is scaled to controls: 0 for no effect and ±100 for the full control effect
#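 Luciferase-expressing parasites in RBCs, 2% Hct / 0.1% parasitemia final; RPMI 1640 + 0.5% Albumax; 37 C, 5% CO2, one generation; luminescence read-out, lower signal = inhibition.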
# Pf growth 96h: Primary qHTS for delayed death inhibitors of the malarial parasite plastid, 96 hour incubation; Potency, µM (highest dose often 28.7 µM), without a hit: top-dose activity change, negative = inhibition, usual class: inhibitors; AID 504834, 2011; actives 6.9% (n = 320,000); P. falciparum luciferase reporter growth, 96 h; also: potency is read from the fitted curve at half-maximal effect; % is scaled to controls: 0 for no effect and ±100 for the full control effect
#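 Readout is luminescence from an integrated firefly luciferase in P. falciparum. Red cells, 2% hematocrit and 0.05% parasitemia final, were cultured with compound through two parasite generations (96 hours) at 37 C, 5% CO2.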
# Cycloheximide cs: Cycloheximide Counterscreen for Small Molecule Inhibitors of Shiga Toxin; cell reporter, cycloheximide protein synthesis inhibition counterscreen; max response, %; actives 12% (n = 300,000); AID 2314, 2010; in the data active = max response mostly above about 13%, no sharp cut-off; inactive = mostly below about 14%; also: read at 38.3 µM for the half of the compounds with a filed dose; 0% is about no effect
# SARS PLP yeast: qHTS of Yeast-based Assay for SARS-CoV PLP | S. cerevisiae expressing SARS-CoV PLpro, growth rescue | actives 0.19% (n = 330,000) | Potency, µM (series often up to 32.9 µM), for the others: at the top dose activity, positive = growth rescue, usual class: activators | AID 485353, 2010; calls by dose curve; also: potency is read from the fitted curve at half-maximal effect; 0% is about no effect; nearly all actives have a fitted effect of over 55% in size
# NS1 function inh: qHTS Assay for Inhibitors of Influenza NS1 Protein Function | Potency, µM (top dose mostly 46.1 µM), for the others: at the top dose activity, positive = more growth | actives 0.4% (n = 270,000); calls by dose curve; also: potency is read from the fitted curve at half-maximal effect; actives are rising curves; nearly all actives have a fitted effect of over 50% in size
#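 Compounds were scored for reversing the slow growth caused by influenza A NS1 in S. cerevisiae, measured by optical density at 600 nm. Assay medium contained 2% galactose at pH 6.0; NS1-free yeast of the same strain were the positive control.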
# * marks the source's active call; other numbers are inactive results; ? = inconclusive; · = not tested or not shown. Unless noted, calls follow the shape of the dose curve; as a rule, active = well fitted inhibition curve with a large enough effect; inconclusive = small, poorly fitted or top-dose-only effect, or another doubt; inactive = no such curve, though single readings can be large or run the other way.
SMILES,Shiga toxin inh,Pf growth 48h,Pf growth 96h,Cycloheximide cs,SARS PLP yeast,NS1 function inh
CCC1(C)C(Nc2c(C)cccc2C)=NC(=S)N1c1ccc(NC(C)=O)cc1 (stereo not given),9,4%,6%,-1,7%,13%
CC(C)c1ccc(/C=C/C(=O)Nc2nn[nH]n2)cc1,28,39%,12%,13*,1%,·
C=CCNC(=S)N/N=C/c1ccc(C)cc1C,29,10µM*,?,22,0%,·
COc1ccc(-n2ncc3c(N4CCN(Cc5ccccc5)CC4)ncnc32)cc1,16,-8%,?,5,-1%,·
O=C(NCc1ccc2c(c1)OCO2)c1ccc(Br)o1,39,2%,10%,9,0%,-1%
CC1=NN(/C(=N\c2nnc(C)s2)Nc2ccccc2)[C@H](c2cccc3ccccc23)S1,7,6.6µM*,9.3µM*,7,-29%,20%
COc1ccc(-c2cc(C(F)(F)F)n3ncc(C(=O)N4CCc5ccccc5C4)c3n2)cc1,-5,9.3µM*,25%,0,0%,-2%
CN(C)c1ccccc1C(=O)N1CCC(n2nccc2NC(=O)C2CC2)CC1,-2,?,-14%,-6,-3%,-13%
OC1CCN(Cc2ccc(OCc3ccccc3)cc2)CC1,·,127%,4.1µM*,19*,6%,-2%
O=C(Nc1ccc2oc(-c3cccnc3)nc2c1)c1ccc(Br)o1,-6,·,?,-4,-8%,11%
Cc1cc(S(=O)(=O)Cc2noc(-c3c(C)noc3C)n2)c(C)cc1Cl,19,-11%,-20%,-2,0%,-3%
O=C(NCCN1CCOCC1)N1CCOCC1,7,17%,0%,10,4%,-3%
CCc1ccc(OCC(=O)NC(NC(=S)Nc2ccccc2)C(Cl)(Cl)Cl)cc1 (stereo not given),-12,13µM*,0%,-1,-9%,3%
COc1ccc(-c2cc(C(F)(F)F)nc(N3CCCCC3)n2)cc1OC,-4,3.3µM*,75%,-2,3%,0%
CC(C)Cn1c(-c2ccc(F)cc2)n[nH]c1=S,-1,22%,25%,-4,-7%,7%
CC(C)Sc1nc(N)c2c3c(sc2n1)CN(C)CC3,21,1µM*,·,16*,-4%,6%
Cc1ccccc1C(=O)N1N=C(c2ccc(NS(C)(=O)=O)cc2)CC1c1cccs1 (stereo not given),-1,?,1.7µM*,5,7%,11%
Cc1ccc(/C=N/NC(=O)CCn2nc(C)cc2C)c(C)c1,24,13%,0%,-2,0%,-1%
O=C(NCc1cccs1)C1CCC(CNS(=O)(=O)c2ccccc2)CC1 (stereo not given),22,-4%,81%,7,0%,·
CCCc1nc(SCc2cccnc2)c2c(=O)n(C)c(=O)n(C)c2n1,-8,13µM*,?,3,-4%,-128%
O=C(Nc1ccc(S(=O)(=O)N2CCCc3ccccc32)cc1)C1CCCO1 (stereo not given),-6,?,27%,1,-7%,-47%
Cn1cc(Br)c(C(=O)Nc2sc3c(c2C(N)=O)CCCC3)n1,66*,39%,4.1µM*,35*,-5%,-6%
Cc1ccc(Nc2nc(CSc3nnnn3-c3ccccc3)cs2)cc1,36,-5%,4%,16,·,2%
COc1cccc(NC(=O)CN(C)C(=O)c2ccc(-c3ccccc3Cl)o2)c1,7,0.29µM*,?,11*,-4%,-3%
CCOC(=O)C1CCN(C(=O)c2ccc(N(C)S(=O)(=O)c3ccc(OC)cc3)cc2)CC1,3,-6%,103%,-4,-1%,-7%
SMILES,Shiga toxin inh,Pf growth 48h,Pf growth 96h,Cycloheximide cs,SARS PLP yeast,NS1 function inh
CCC(C)(C)NC(=O)C1CC(=O)N(CCc2ccc(F)cc2)C1 (stereo not given),-16,174%,0%,-2,1%,2%
Cc1nnc(SCC(=O)NCc2ccc3c(c2)OCO3)[nH]c1=O,6,37%,0.26µM*,-1,-5%,-13%
O=C(O)c1nn(CC(=O)N2CCC(Cc3ccccc3)CC2)c(=O)c2ccccc12,20,12%,20%,-4,0%,2%
CC(C)NC(=O)c1ccc2c(=O)n(CC3CCCO3)c(=S)[nH]c2c1 (stereo not given),-6,-16%,9.3µM*,-1,0%,·
Oc1ccccc1C1C=C(c2ccc3c(c2)OCO3)NC(c2ccc(F)c(Br)c2)N1 (stereo not given),100*,·,·,36*,·,·
c1ccc(-c2csc(-c3ccc(-c4csnn4)cc3)n2)cc1,17,132%,160%,7,0%,0%
O=C(CN1CCN(S(=O)(=O)c2ccc(Br)cc2)CC1)N/N=C/c1ccco1,-8,-19%,-13%,0,26%,10%
O=C(COc1ccccc1)Nc1nnc(-c2ccc(F)cc2)o1,24,22%,12µM*,9,-11%,-66%
CCC(C)N(CCNC(=O)c1ccc2c(c1)NC(=O)c1ccccc1S2)C1CCCCC1 (stereo not given),-3,1.9µM*,?,-4,0%,4%
CCN(CC)CCC(c1ccc(N(C)C)cc1)c1c(OC)cc(OC)c2c(-c3ccccc3)cc(=O)oc12 (stereo not given),-19,8.3µM*,3.7µM*,-10,-1%,-21%
CCc1ccccc1NC(=O)NC(C)c1ccc2c(c1)OCO2 (stereo not given),-1,5%,?,-4,-8%,3%
O=C(C[C@@H]1C/C=C\C[C@@H](Cc2ccc(F)cc2)C(=O)OC[C@@H]2CCCN2C1=O)NCCO,·,·,·,·,-9%,·
CN1c2ccc(Cl)cc2C(=O)NC1C1CC=CCC1 (stereo not given),-3,-25%,12µM*,6,23%,-6%
NC(=O)[C@@H]1CCCNc2c(F)cc([N+](=O)[O-])cc2C(=O)N[C@@H](CCC(=O)O)C(=O)N[C@@H](CO)C(=O)N1,11,16%,-9%,-3,16%,-21%
COc1ccc(S(=O)(=O)CCc2nnc(NC(=O)c3cccs3)s2)cc1,-8,2.3µM*,33%,-3,-7%,-6%
O=C(NC(N1CCOCC1)C(Cl)(Cl)Cl)c1ccco1 (stereo not given),128*,155%,-168%,70*,-2%,-35%
CCOC(=O)c1cnn(-c2ccc([N+](=O)[O-])cc2)c1N,18,169%,69%,15*,-1%,-6%
Fc1ccccc1CNCCC(Cc1ccccc1)c1ccc2c(c1)OCO2 (stereo not given),-7,?,-14%,-6,0%,-32%
Cn1cc(S(=O)(=O)N2CCCC2)cc1C(=O)Nc1cccc(C(F)(F)F)c1,2,?,-1%,-2,2%,9%
COc1ccccc1NC(=O)c1ccc2snnc2c1,42*,7%,-14%,16,-1%,-6%
COc1ccccc1OCCSc1nc2ccccc2n1CC(O)CO (stereo not given),25,-4%,281%,13*,-2%,18%
CS(=O)(=O)N(CC(=O)NCc1ccncc1)c1ccc(F)c(Cl)c1,9,-4%,?,-2,-2%,-2%
COc1ccc(C(F)(F)F)cc1NC(=O)c1nc2nc(C)cc(C(F)F)n2n1,9,3.7µM*,?,-3,-1%,-5%
CCN(CC)C(=O)C(=O)c1cccn1-c1c(Cl)cccc1C#N,3,-4%,9%,3,7%,2%
CCSc1nnc(NC(=O)COc2ccccc2[N+](=O)[O-])s1,185*,121%,169%,62*,0%,·
CC(C)(C)C(=O)Nc1nc2c(c(=O)[nH]1)CCCC2,-2,9.3µM*,28%,13,-1%,·
